Assay outcomes: PubChem, National Center for Advancing Translational Sciences (NCATS)
The entries come from a sample that favours hits as a whole.
L3MBTL1 block: blocks human L3MBTL1; Q9Y468; Potency, µM (series often up to 57.1 µM), without a hit: at the top dose activity, negative = inhibition, most hits filed as inhibitors; hit rate 0.66% among 230,000; AlphaScreen L3MBTL1–H3K9me1 peptide binding; further: nearly all actives have a fitted effect of over 60% in size
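First, the protein-peptide complex forms for 30 min at room temperature (L3MBTL1 50 nM, biotinylated H3K9me1 peptide 75 nM). Next, compounds are pin-transferred and incubated 30 min. Finally, AlphaScreen beads are added and read after 30 min.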
RECQ1 inh: inhibitors of human RECQ1 DNA helicase; Potency, µM (series often up to 57.3 µM), inactives show at the highest dose activity, negative = inhibition, most hits filed as inhibitors; hit rate 0.54% among 240,000; AID 2549; RECQ1 DNA unwinding, red fluorescence kinetic read; P46063;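 further: plate controls were vehicle for no effect and no enzyme for full effect; nearly all actives have a fitted effect of over 30% in size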
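RECQ1T1 50 nM; forked duplex (20 bp + 30-nt ss tails) 200 nM, ATP 2 mM final; pH 8.0, 2 mM MgCl2, 2.5 ug/ml poly(dI-dC); 15 min compound preincubation; discontinuous kinetic read over 2 h at RT.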
BLM helicase inh: Bloom syndrome helicase (human) inhibition | P54132 | Potency, µM (titrated, usually from 56.1 µM), for inactives: at the top dose activity change, negative = inhibition, most hits filed as inhibitors | hit rate 0.2% among 350,000 | recombinant BLM DNA unwinding, fluorescence dequenching;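 further: plate controls were vehicle for no effect and no enzyme for full effect; nearly all actives have a fitted effect of over 35% in size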
JMJD2E inh: JMJD2E (human) inhibition; Potency, µM (highest dose often 57.1 µM), inactives show at the top dose activity change, negative = inhibition, hits mostly inhibitors; JMJD2E catalytic domain, FDH-coupled NADH fluorescence (FDH is formaldehyde dehydrogenase); hit rate 1.6% among 230,000; AID 2147; active means well fitted inhibition curve with a large enough effect, not every such curve was filed as active; inconclusive means small, poorly fitted or top-dose-only effect, or another doubt; inactive means no such curve, though single readings can be large or run the other way;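 further: 0% = wells with enzyme and -100% = buffer wells without enzyme; nearly all actives have a fitted effect of over 50% in size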
Target sequence (B2RXH2 1-337 limits assumed): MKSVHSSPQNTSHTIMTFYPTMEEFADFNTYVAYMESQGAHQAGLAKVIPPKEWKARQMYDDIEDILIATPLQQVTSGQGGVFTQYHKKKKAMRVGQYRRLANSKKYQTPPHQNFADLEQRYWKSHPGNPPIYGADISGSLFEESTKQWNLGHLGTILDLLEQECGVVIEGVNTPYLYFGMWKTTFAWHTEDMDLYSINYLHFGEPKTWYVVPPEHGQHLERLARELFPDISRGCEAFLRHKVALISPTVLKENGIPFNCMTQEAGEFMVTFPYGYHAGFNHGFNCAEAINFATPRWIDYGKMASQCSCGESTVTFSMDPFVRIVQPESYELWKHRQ
APE1 inh: APE1 (human) endonuclease inhibition. Potency, µM (series often up to 65.8 µM), for inactives: at the top dose activity change, negative = inhibition, actives largely listed as inhibitors. P27695. recombinant APE1, TAMRA/BHQ-2 abasic DNA cleavage fluorescence. hit rate 0.35% among 350,000. AID 2517;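 further: plate controls were vehicle for no effect and reference inhibitor for full effect; nearly all actives have a fitted effect of over 55% in size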
Target sequence (P27695 whole entry, looked up): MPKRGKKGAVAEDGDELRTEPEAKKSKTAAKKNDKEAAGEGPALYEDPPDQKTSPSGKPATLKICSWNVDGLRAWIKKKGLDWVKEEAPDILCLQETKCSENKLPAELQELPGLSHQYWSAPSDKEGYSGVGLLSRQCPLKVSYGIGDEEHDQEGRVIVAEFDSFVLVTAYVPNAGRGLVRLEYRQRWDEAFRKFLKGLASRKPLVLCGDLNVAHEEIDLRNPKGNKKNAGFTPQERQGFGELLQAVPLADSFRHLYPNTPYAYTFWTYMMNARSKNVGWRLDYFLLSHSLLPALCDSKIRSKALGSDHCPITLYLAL
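Incision of a quenched TAMRA/BHQ-2 THF abasic-site duplex (50 nM) by 0.75 nM APE1, after 15 min compound preincubation, measured as fluorescence increase over three 60 s reads. Values normalized to buffer, DMSO and NSC13755 control wells.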
KAT2A inh: GCN5L2 (KAT2A) acetyltransferase inhibition | GCN5L2 HAT assay, ThioGlo1 CoA-SH fluorescence | Potency, µM (series often up to 58.9 µM), without a hit: at the highest dose activity change, negative = inhibition, most hits filed as inhibitors | hit rate 0.21% among 390,000 | AID 504327
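GCN5L2 (20 nM) in 50mM HEPES pH 7.5, 0.1mM EDTA, 0.01% Tween-20 preincubated 15 min with compounds at room temperature. Reaction started with H3(1-25) 75uM, acetyl-CoA 70uM, ThioGlo1 50uM; CoA-thiol fluorescence (Ex340/Em540) read at 0 and 20 min.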
* = called active by the depositor; i = inactive; u = inconclusive; x = no result shown; ! = not active in a repeat; [ ] = another dose, or the depositor's remark. Unless noted, the call rests on the fitted dose curve; in most records, active means well fitted curve in the direction sought with a large enough effect; inconclusive means small, poorly fitted or top-dose-only effect, or another doubt; inactive means no such curve, though single readings can be large; an effect the other way counts as inactive or inconclusive. Unless noted, on the % scale 0 is the no-effect control and ±100 the full control effect; potency means the concentration at half of the fitted maximal effect.

SMILES	L3MBTL1 block	RECQ1 inh	BLM helicase inh	JMJD2E inh	APE1 inh	KAT2A inh
Nc1ccccc1C(=O)/C=C\c1ccc2c(c1)OCO2	x	4%[11.5 µM]	-5%[12.4 µM]	x	-7%[12.4 µM]	x
O=C(Nc1c(Cl)cc(Cl)cc1-c1nc2ccccc2s1)c1ccc(Br)o1	x	8%	-6%	u	-5%	-14%
Oc1ccc(CN2CCN(Cc3ccccc3)CC2)c2cccnc12	-2%	i	-3%	-3%	-3%	-2%
CCN1CCN(C(CNS(=O)(=O)c2ccc(F)cc2)c2cccnc2)CC1 (centres undefined)	x	x	2%	x	-9%	-8%
CCN(CC)c1ccc(N=Cc2ccc([N+](=O)[O-])o2)cc1	u	u	-6%	2.8µM*	u	1%
Cn1c(C(=O)O)c(CC(=O)N2CCC(Cc3ccccc3)CC2)c2ccccc21	-9%	1%	0%	32µM*	-8%	-1%
COc1ccccc1NS(=O)(=O)c1cccc(C(=O)N2CCN(C(=O)c3ccco3)CC2)c1	-2%	x	x	x	8%	2%
O=C(COC(=O)CCc1ccc(S(=O)(=O)N2CCOCC2)cc1)NCc1ccc(Cl)cc1	-3%	-7%	-1%	5%	-4%	3%
O=[N+]([O-])c1cc(CN2CCN(c3ccccc3)CC2)c(O)c2ncccc12	4µM*	i	-1%	19%	-8%	-3%
CC[n+]1ccc(C)c2cc(P(=O)(c3ccccc3)c3ccccc3)ccc21	x	-17%	-4%	25µM*	-2%	-9%
Cc1ccc(NC(=O)C(CC(C)C)NS(=O)(=O)c2ccc3c(c2)oc(=O)n3C)c(C)c1 (centres undefined)	x	x	-6%	x	x	1%
CC(=O)Nc1ccc(S(=O)(=O)c2ccc([N+](=O)[O-])cc2)cc1	x	x	-5%	x	65%	1%
Cc1cccc(OCC(=O)Nc2ccc(C(=O)Nc3ccccc3C(=O)O)cc2)c1C	x	x	-10%	x	0%	u
Fc1ccc(N2CCN(c3nc(CN4CCOCC4)nc4scc(-c5ccccc5)c34)CC2)cc1	16µM*	-10%	-11%	-9%	-8%	-10%
CC(=O)c1nn(-c2cccc(Br)c2)cc1C(=O)c1ccc(Cl)cc1	6%	-1%	5%	-3%	18%	-8%
Cc1cc(C(=O)N2CCN(c3cccc(C)c3C)CC2)c2c(C)nn(-c3ccccc3)c2n1	x	x	-4%	x	x	-11%
CC(=O)N(C1=C(N2CCOCC2)C(=O)c2ccccc2C1=O)c1ccc(C(=O)O)cc1	-16%	-11%	-6%	10µM*	-1%	-2%
CCCCCn1c(NC(=O)c2ccco2)c(S(=O)(=O)c2ccc(C)cc2)c2nc3ccccc3nc21	3%	6%	u	u	-9%	-28%
COc1ccccc1-c1coc2cc(O)ccc2c1=O	x	i	-1%	u	0%	25µM*
CCOc1cccc(/C=N/NC(=O)c2cc(-c3cccn3C)n[nH]2)c1O	-15%	-3%	-14%	32µM*	-5%	-2%
CCCc1cc(=O)n2[nH]c(NC(=O)c3ccco3)nc2n1	x	x	-1%	x	28%	-4%
CCC1=NN(C(=O)c2cccc(Br)c2)C(O)(c2ccc(Br)cc2)C1 (centres undefined)	28µM*	-8%	-20%	-8%	2%	-9%
Cc1sc2ccc3sccc3c2[n+]1C	-7%	-4%	-8%	14µM*	1%	-3%
CCOc1nc2cccc(C(=O)OC(C)OC(=O)OC3CCCCC3)c2n1Cc1ccc(-c2ccccc2-c2nn[nH]n2)cc1 (centres undefined)	x	u	-18%	u	6%	20µM*
CCOC(=O)C1=C(CN2CCN(c3ccccc3)CC2)NC(=O)NC1c1ccc(C)cc1 (centres undefined)	x	x	0%	x	x	-3%
SMILES	L3MBTL1 block	RECQ1 inh	BLM helicase inh	JMJD2E inh	APE1 inh	KAT2A inh
Cc1ccc(NC(=O)OCCN2CCN(Cc3ccccc3)CCC2=O)cc1	5%	-9%[81.1 µM]	-2%[75.6 µM]	-2%	-1%	-8%[88.6 µM]
[O-]/C(=C(\C(=S)Nc1cccc2ccccc12)[n+]1cccc(CO)c1)c1ccc(Cl)s1	x	i	-6%	13µM*	-7%	-3%
CC(C)C[C@@H](CC(=O)N[C@@H](CCCN)CC(=O)N[C@@H]1CCNC[C@H]1C(=O)N[C@H](CC(=O)N[C@@H](CCC(=O)O)CC(=O)O)CC(C)C)NC(=O)[C@@H]1CNCC[C@H]1N	x	-13%	3%	-23%	4%	x
Oc1cc(-n2cccn2)c(O)cc1-n1cccn1	-7%	i	-7%	16µM*	-1%	-7%
CCc1ccc(C(=O)N/N=C/c2ccncc2)s1	x	x	0%	x	3%	-4%
Cc1cc(C)n(CCC(=O)N/N=C/c2ccc(O)cc2O)n1	20%	-11%	-8%	14µM*	2%	23%
C[C@@H]1O[C@@H](Oc2c(-c3cc(O)c(O)c(O)c3)oc3cc(O)cc(O)c3c2=O)[C@H](O)[C@H](O)[C@H]1O	u	28µM*!	-2%	2.2µM*	u	0%
O=[N+]([O-])c1ccccc1-c1ccc(/C=N/n2cnnc2)o1	-2%	-1%	1%	6%	-14%	38%
COc1cccc(Nc2ncc3nc(CCc4ccccc4)c(=O)n(C4CC4)c3n2)c1	x	-3%	-2%	x	0%	25µM*
COc1cc(OC)cc(C2=Nn3c(nnc3-c3ccccc3O)SC2)c1	x	-9%	-5%	x	-3%	x
Cc1nnc(N/N=C/c2ccco2)n1N	x	i	-3%	28µM*	8%	0%
O=C(c1ccccc1Cl)N1c2ncnn2C2(CCCCC2)[C@@H]2CCCC[C@@H]21	x	x	-3%	x	x	-10%
CC(C)N=c1scc(-c2ccco2)n1/N=C/c1ccc(O)c(O)c1	u	i	-13%	u	-1%	u
CCc1n[nH]c(=S)n1/N=C/c1c(O)ccc2ccccc12	-3%[2.29 µM]	x	-6%	x	-17%	-15%
Cc1ccc(/C=C/C(=O)c2ccccc(=O)c2O)cc1C	-14%	-15%	-10%	28µM*	u	-3%
O=C(OCCN1CCOCC1)c1cccnc1	4%	-6%	-2%	-5%	4%	1.1µM*!
O=C(Cc1cc(=O)oc2cc(O)ccc12)NC(Cc1ccc(Cl)cc1)C(=O)O (centres undefined)	x	x	0%	x	0%	28µM*
O=C(CCNC(=O)c1ccccc1)Nc1cccnc1	x	0%	-2%	-4%	u	-2%
S=C(NNc1ccc2ccccc2c1)NC1CCCCC1	u	-5%	-2%	11µM*	2%	-8%
Cc1onc(-c2ccccc2)c1C(=O)NC(=S)NNC(=O)c1ccco1	6%	-8%	-2%	-23%	-3%	-10%
COc1cc2c3nnc(-c4ccccc4)c-3cn(Cc3ccccc3F)c2cc1OC	x	i	5%	3.5µM*	-8%	0%
